Among the test systems are HCT-15 colon; HT29 colon; SNB-75 CNS; SNB-19 CNS; U251 CNS; PC-3 prostate; SK-MEL-5 melanoma; UACC-62 melanoma; LOX IMVI melanoma; SK-MEL-28 melanoma.
Common to all, as to assay: NCI-60 one-dose screen, 48 h (100 = growth as untreated, 0 = no growth, -100 = all killed)
Common to all, as to settings: 10 µM unless noted

The structures appear in SMILES notation. About 83,000 compounds went through this panel and 20% of them were active in at least one assay; those are over-represented in the sample as a whole.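 Plates (96-well) were seeded with cells, treated with compound at one concentration, and incubated for 48 hours before percent growth was determined.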 Values without a mark were called inactive. Activity calls are given as the source filed them. Rule for the calls: active = growth percent below 10; inactive = the rest.

Consider `CCCCCCCC[Si](OCC)(OCC)OCC`, for which the growth with HCT-15 colon was 107%; with HT29 colon it was 103%; in the experiment on SNB-75 CNS it was 85.2%; in the experiment with SNB-19 CNS, 100%; in the experiment with U251 CNS, 98.9%; in the experiment with PC-3 prostate, 91.5%. Also, the growth is 111% with SK-MEL-5 melanoma, 104% in the experiment with UACC-62 melanoma, 103% with LOX IMVI melanoma and 104% in the experiment on SK-MEL-28 melanoma.
Consider `Nc1nc(SCc2cccnc2)c2ncn(C3OC(CO)C(O)C3O)c2n1` (stereo not given), for which the growth in the experiment on HCT-15 colon was 102%; with HT29 colon it was 106%; in the experiment on SNB-75 CNS it was 101%; in the experiment on SNB-19 CNS, 98.7%; in the experiment with U251 CNS, 98.3%; in the experiment with PC-3 prostate, 89.4%. Also, the growth with SK-MEL-5 melanoma was 99.5%; in the experiment on UACC-62 melanoma, 84.8%; in the experiment on LOX IMVI melanoma it was 102%; in the experiment on SK-MEL-28 melanoma, 111%.
As for `COc1ccc(NS(=O)(=O)N2CCCCC2)cc1`, the growth with HCT-15 colon was 115%; in the experiment on HT29 colon, 102%; in the experiment on SNB-75 CNS, 115%; with SNB-19 CNS it was 96.4%; in the experiment with U251 CNS it was 111%; in the experiment with PC-3 prostate, 91.8%. Moreover, the growth with SK-MEL-5 melanoma was 97.1%; in the experiment with UACC-62 melanoma, 82.5%; in the experiment on LOX IMVI melanoma, 100%; in the experiment on SK-MEL-28 melanoma, 123%.
For the compound `CCOc1cc(/C=C/C(=O)C(C(=O)/C=C/c2ccc(OC(=O)CNc3nnc(C)s3)c(OCC)c2)C(=O)CNc2nnc(C)s2)ccc1OC(=O)CNc1nnc(C)s1`, the growth in the experiment on HCT-15 colon was -60.1% (active); in the experiment on HT29 colon it was -100% (active); in the experiment with SNB-75 CNS, -15.8% (active); in the experiment on SNB-19 CNS, 32.4%; in the experiment on U251 CNS, -61.4% (active); with PC-3 prostate, -27.9% (active). In addition, the growth in the experiment on SK-MEL-5 melanoma was -83.4% (active); in the experiment on UACC-62 melanoma, -88.7% (active); in the experiment on LOX IMVI melanoma, -100% (active); in the experiment with SK-MEL-28 melanoma, -68.5% (active).
With `Cc1nn(-c2nc3ccccc3s2)c(C)c1Oc1ccccc1O`, the growth in the experiment on HCT-15 colon was 29.4%; in the experiment on HT29 colon, 50.1%; in the experiment with SNB-75 CNS it was 78.7%; with SNB-19 CNS it was 80%; in the experiment with U251 CNS it was 33.9%; with PC-3 prostate it was 67%. Also, the growth in the experiment with SK-MEL-5 melanoma was 54.6%; with UACC-62 melanoma it was 39%; in the experiment with LOX IMVI melanoma, 30.1%; in the experiment with SK-MEL-28 melanoma it was 22.1%.
For `CCOC(=O)C(C(=O)OCC)C1CCCCC1`, the growth is 99% in the experiment with HCT-15 colon; 102% with HT29 colon; 87.6% in the experiment with SNB-75 CNS; 102% in the experiment on SNB-19 CNS; 86% with U251 CNS; 94.3% with PC-3 prostate. Also, the growth was 109% with SK-MEL-5 melanoma, 99.2% in the experiment on UACC-62 melanoma, 110% in the experiment on LOX IMVI melanoma and 106% in the experiment with SK-MEL-28 melanoma.
For the compound `CNc1nc(NC2CCCC2)nc(Sc2ccc(OC)cc2)n1`, the growth in the experiment with HCT-15 colon was 24.8% [100 µM]; in the experiment with HT29 colon it was 3.05% [100 µM] (active); with SNB-75 CNS, 48.9% [100 µM]; in the experiment with SNB-19 CNS, 40.4% [100 µM]; with U251 CNS, 25.8% [100 µM]; in the experiment on PC-3 prostate, -7.58% [100 µM] (active). Also, the growth is 11.6% [100 µM] with SK-MEL-5 melanoma, 25.1% [100 µM] in the experiment with UACC-62 melanoma, 22.4% [100 µM] in the experiment with LOX IMVI melanoma and 46.4% [100 µM] in the experiment on SK-MEL-28 melanoma.
For the compound `O=C(COc1cccc(/C=C2\Oc3ccc4ccccc4c3C2=O)c1)c1ccc([N+](=O)[O-])cc1`, the growth with HCT-15 colon is 89.5%; in the experiment on HT29 colon, 96.5%; in the experiment on SNB-75 CNS, 81.4%; in the experiment on SNB-19 CNS it was 100%; in the experiment with U251 CNS it was 94.5%; with PC-3 prostate it was 75.6%. Moreover, the growth in the experiment with SK-MEL-5 melanoma was 87.2%; in the experiment with UACC-62 melanoma, 81.1%; in the experiment on LOX IMVI melanoma, -30.3% (active); with SK-MEL-28 melanoma, 124%.
Regarding `Cc1ccc(/C=C(/C#N)n2nnc3ncccc32)cc1`, the growth in the experiment with HCT-15 colon is 2.19% (active); with HT29 colon, 6.53% (active); in the experiment with SNB-75 CNS, -2.77% (active); with SNB-19 CNS it was 56.7%; in the experiment with U251 CNS, 40.4%; with PC-3 prostate it was 22.3%. The growth is 12.5% in the experiment on SK-MEL-5 melanoma, 22.1% in the experiment with UACC-62 melanoma, 4.54% (active) in the experiment on LOX IMVI melanoma and 28.3% in the experiment on SK-MEL-28 melanoma.
Turning to `O=C(CNC(=O)c1cccc2ccccc12)Nc1ccccc1Cc1ccccc1`, the growth with HCT-15 colon is 28% [5 µM]; in the experiment with HT29 colon, 4.74% [5 µM] (active); with SNB-75 CNS, 32% [5 µM]; in the experiment on SNB-19 CNS, 54.3% [5 µM]; in the experiment on U251 CNS, 24.3% [5 µM]; in the experiment with PC-3 prostate, 31.6% [5 µM]. Further, the growth with SK-MEL-5 melanoma is 34.4% [5 µM]; in the experiment with UACC-62 melanoma, 51.3% [5 µM]; in the experiment on LOX IMVI melanoma, 38.2% [5 µM]; with SK-MEL-28 melanoma, 61% [5 µM].
`O=C(Nc1nc2c(C(F)(F)F)cccc2s1)c1cc(Cl)ccc1O`: the growth in the experiment with HCT-15 colon was 12.3%; in the experiment on HT29 colon, 0.653% (active); in the experiment on SNB-75 CNS it was 14%; in the experiment with SNB-19 CNS it was 10.2%; in the experiment on U251 CNS it was 3.11% (active); in the experiment on PC-3 prostate, 3.52% (active). Also, the growth in the experiment on SK-MEL-5 melanoma was -46.7% (active); in the experiment on UACC-62 melanoma, -37.3% (active); with LOX IMVI melanoma, 5.52% (active); in the experiment on SK-MEL-28 melanoma it was 28.6%.
For `CCCCCc1c(C)[nH]c(/C=C2\N=C(c3ccc[nH]3)C=C2Oc2ccc(Cl)cc2)c1C`, the growth was -26.6% [100 µM] (active) with HCT-15 colon; 0.582% [100 µM] (active) with HT29 colon; -40% [100 µM] (active) in the experiment with SNB-75 CNS; -32.9% [100 µM] (active) in the experiment with SNB-19 CNS; -94.9% [100 µM] (active) in the experiment on U251 CNS; 5.67% [100 µM] (active) in the experiment with PC-3 prostate. Besides, the growth is -90% [100 µM] (active) with SK-MEL-5 melanoma, -83.2% [100 µM] (active) in the experiment on UACC-62 melanoma, -69.2% [100 µM] (active) in the experiment with LOX IMVI melanoma and -52.4% [100 µM] (active) with SK-MEL-28 melanoma.
Take `COc1cc(C(=O)/C=C/c2cccc(Nc3ccnc4cc(Cl)ccc34)c2)cc(OC)c1OC`: the growth in the experiment with HCT-15 colon is -32.1% (active); with HT29 colon, -90% (active); with SNB-75 CNS it was 16.4%; with SNB-19 CNS it was 20.3%; in the experiment with U251 CNS, -90.9% (active); with PC-3 prostate, -12.7% (active). Besides, the growth is -45.5% (active) in the experiment with SK-MEL-5 melanoma, 22.5% with UACC-62 melanoma, -85.8% (active) in the experiment on LOX IMVI melanoma and -39.2% (active) with SK-MEL-28 melanoma.

These data come from PubChem BioAssay (NCI).
